Test results reported in ChEMBL document CHEMBL3988442, “University of Dundee, Small-Polar-MMV Screening Library” (2021).

biological target: AMP-activated protein kinase, AMPK (Homo sapiens) (UniProt P54646+O43741+P54619+Q9UGJ0+Q9Y478+Q13131+Q9UGI9); experiment: AMP-dependent Kinase enzyme assay. An in vitro enzyme assay that detects ADP turnover that is directly proportional to AMPK activity. This uses naive AMPK that is activated during the assay with MK-8722; format: functional; parameters: scale not given: direction of the effect not stated beside the values; details: 30 µM

SMILES	Percent Effect
CC(NC(=O)NCc1ccccn1)c1cccs1 (stereo not given)	-0.209%
COc1cccc(CCn2ccnc2-c2cn(C3CCNCC3)nn2)c1	-20.9%
Cn1ncc2c(NC3CCC3)nc(-c3ccncc3)nc21	87.5%
COc1ccc(CCN(C)C(=O)CN2C(=O)OC[C@@H]2C(C)C)cc1OC	4.03%
CN(C)CC(=O)N1CCN(c2cc(N3CCCC3CO)ncn2)CC1 (stereo not given)	-7.31%
Cc1ccn(C)c(=O)c1NC(=O)N(C)Cc1cccc(OC(C)C)c1	-92.7%
O=S(=O)(NCC1(c2cccs2)CCOCC1)c1cccnc1	-2.3%
CCc1cnc(CNC(=O)NCCc2ccc(O)cc2)s1	47.9%
NC(=O)C(NC1CCN(CC2CCCCC2)CC1)c1ccc(F)cc1 (stereo not given)	-4.02%
O=C(c1ccncc1)N1CCC(Oc2cccc(C(F)(F)F)c2)CC1	-1.49%
COc1ccccc1CN(Cc1nc(CC(C)C)no1)C1CC1	14.9%
COCCN(Cc1ccccn1)C(=O)Nc1cccnc1-n1cccn1	-0.778%
CC(C)N(CC(N)=O)C(=O)CCC(=O)c1ccc(F)cc1F	-2.63%
CC1CN(Cc2cccc(CNC3CCCC3)c2)CCO1 (stereo not given)	2.35%
Cc1ncn(CCNC(=O)Nc2ccccc2)c(=O)c1C	-8.41%
Cc1cccc(N2CCN(C(=O)CNCCn3cccn3)CC2)c1	-3.32%
O=C1CN(C(=O)c2cc3ccc(Br)cc3[nH]2)CCN1	91%
CN(Cc1ccoc1)C(=O)C1CCN(C(=O)C2CCCC2)CC1	-3.16%
Cn1ccnc1C1(O)CCN(C(=O)Cc2ccccc2)CC1	13.3%
CC(C)[C@@H]1CN(C(=O)CCc2ccc(F)cc2)C[C@H]1C(=O)O	-1.24%
